Measured values reported in PubChem BioAssay AID1259343 (VanderVen Lab, College of Veterinary Medicine, Cornell …, 2017).
Out of some 6,200 compounds screened, about 2,900 (47%) were called active. Cut-off read from the data, not from the text of the source: active = inhibition above about 50%; inactive = the rest. So high a share suggests a set chosen from earlier hits. The list shows a part of the results.

assay: Mycobacterium tuberculosis growth inhibition, primary screen (AID 1259343); conditions: inhibition: at 10 µM, stronger effect = higher value; outcome: 10 uM

Row | Structure (SMILES) | inhibition
1 | O=C(O)c1sc2cc(Cl)cc(Cl)c2c1Cl | 92.8% (active)
2 | CC1CCc2c(sc3nc(C(C)C)nc(N4CCN(C(=O)Nc5c(Cl)cccc5Cl)CC4)c23)C1 (configuration not stated) | 10.7% (inactive)
3 | Cn1c(CSc2ccccc2)nc2ccccc21 | 39% (inactive)
4 | NC(N)=NN=C1c2ccccc2-c2ccccc21 | -74.8% (inactive)
5 | Cc1cc(NC(=O)C(C)Nc2ccc(Br)c(C)c2)on1 (configuration not stated) | 14% (inactive)
6 | CCN(CC)c1nc2sc(C(=O)NC3(C)CCCC3)cc2s1 | 32.9% (inactive)
7 | COc1cc(-c2c(NC(=O)CC(C)C)oc3c(C)cccc3c2=O)cc(OC)c1OC | -22.3% (inactive)
8 | FC(F)Oc1ccc(-c2n[nH]c(=S)n2N=Cc2ccc3c(c2)OCCO3)cc1 | 85.8% (active)
9 | CCCc1cc(Nc2ccc(NC(C)=O)cc2)n2ncc(-c3ccccc3)c2n1 | -6.07% (inactive)
10 | Cc1cc(=O)[nH]c(-n2nc(C3CC3)cc2NC(=O)c2c(F)cccc2F)n1 | 99.2% (active)
11 | CN(Cc1ccco1)C(=O)c1sc2cc(F)ccc2c1Cl | 20.1% (inactive)
12 | Cc1ccc(NC(=O)N(C)Cc2ccccc2F)cc1Cl | 4.94% (inactive)
13 | Cc1cccc(-c2ccc(NC(=O)C3CCN(C(=O)c4nonc4C)CC3)cc2)c1 | 92.3% (active)
14 | O=C(Nc1ccc(SC2CCCC2)cc1)c1ccc(=O)[nH]c1 | 53.3% (active)
15 | Fc1cccc2sc(Nc3nnc(-c4cccs4)o3)nc12 | 101% (active)
16 | COc1ccc(OCCCOc2ccc([N+](=O)[O-])cc2Cl)cc1 | 37.7% (inactive)
17 | Fc1ccc(NN=Cc2ccccn2)c(F)c1 | 103% (active)
18 | CCOc1ccc(OCCOCCOc2ccccc2)cc1 | 92.7% (active)
19 | O=S(c1ccccc1)c1ccc2nnnn2n1 (configuration not stated) | -44% (inactive)
20 | O=C(CCl)N1N=C(c2cccs2)CC1c1ccco1 (configuration not stated) | 101% (active)
21 | CCCCNC(=O)CSc1nnc(Nc2ccc(CC)cc2)s1 | 45.2% (inactive)
22 | CCOC(=O)c1nn(-c2ccc(C)cc2)c(=O)c2c(N)scc12 | 60.8% (active)
23 | Fc1ccc(NN=Cc2c[nH]c3ccccc23)c(F)c1 | 90.6% (active)
24 | Clc1ccc(C2CCCN(Cc3nc(-c4ccccn4)no3)C2)cc1 (configuration not stated) | 73% (active)
25 | O=C(N/N=C(\CC(=O)c1cccs1)C(F)(F)F)c1cccc(Br)c1 | 103% (active)
26 | Cc1nn(C(=O)C(C)N2C(=O)c3ccccc3C2=O)c(C)c1Br (configuration not stated) | 14.3% (inactive)
27 | CCCCOc1ccc(C(=O)Nc2cc(C)nn2-c2nc(CCC)cc(=O)[nH]2)cc1 | 101% (active)
